KDM5B inh – inhibitors of human KDM5B histone demethylase | Q9UGL1 | KDM5B demethylase, FDH-coupled NADH fluorescence (FDH is formaldehyde dehydrogenase) | Potency, µM (top dose mostly 57.7 µM), actives largely listed as inhibitors | 220,000 tested, 2.6% active | AID 1347165; active means well fitted inhibition curve with a large enough effect; further: nearly all actives have a fitted effect of over 70% in size
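Here, H3K4me3 peptide (12.5 µM in substrate mix) is demethylated by KDM5BΔAP, 200 nM final, after 10 min compound exposure. Formaldehyde product is coupled through FDH (0.25 U/mL in mix) to NADH fluorescence; 30-min ΔRFU feeds dose-response curves.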
Numbers stand for hits; i = inactive. The sample as a whole holds a higher share of hits than the screen did.

SMILES	KDM5B inh
NC(=O)[C@@H]1CN(C(=O)CCc2ccccc2)C[C@H]1COc1ccccc1	i
O=C(NC1CCN(c2cc(-c3cccs3)[nH]n2)CC1)c1cc(F)ccc1Cl	i
CCOc1ccc(C(C)=O)cc1COc1ccc(C#N)cc1OC	i
C[C@]1(CO)[C@H]2Cc3sc(NC(=O)c4ccc(F)cc4)nc3[C@@H](CC(=O)Nc3ccccc3)[C@]2(C)CC[C@H]1O	32µM
COC(=O)[C@@H]1Cc2c([nH]c3ccccc23)[C@H]2C[C@@H](NCCN(C)C)C[C@@H](c3ccc(F)cc3)N21	25µM
CN(C(=O)c1ccc2c(c1)NC(C)(COCC1CC1)CO2)c1ccccc1 (centres undefined)	i
COCCNc1oc(-c2ccc(OC)cc2)nc1S(=O)(=O)c1ccc2c(c1)OCCO2	i
Cc1ccc2c(CN3CCN(c4ccccc4)CC3)cc(=O)oc2c1C	i
CN(C)c1ccc(NC(=O)COC(=O)c2cccc(S(=O)(=O)N3CCc4ccccc43)c2)cc1	i
CCCCn1c2ccc(F)cc2c2n[nH]c(=S)nc21	i
COc1ccccc1C(=O)N1CCCn2nc(C)c(-c3ccccc3N3CCCC3)c21	13µM
Cc1cccc(OCc2nc(C#N)c(N3CCOCC3)o2)c1	i
C=CCN(CC=C)C(=O)/C=C/c1csc(C)n1	i
Cn1ccc(NC(=O)[C@@H]2C[C@@H](c3ccc(F)cc3)N(CCOc3ccccc3)C2)n1	i
N#CCCCN1CCCC1Cc1ccccc1 (centres undefined)	i
CNC(=O)c1cc(-c2cnn(C)c2C)cc2c1OCCN2Cc1cccnc1	35µM
COc1ccc(C(=O)N[C@H]2C[C@H]3C(=O)Nc4ccccc4C(=O)N3C2)cc1	i
CCc1nc2c(c(-c3ccc(Cl)cc3)n1)CCN(Cc1ccc(N(C)C)cc1)CC2	i
Cc1ccc(NC(=S)NCCO)cc1	i
Cc1ccc(Nc2ncncc2-c2nc(-c3ccccc3)no2)c(F)c1	i
CCc1ccc(N2CC(c3noc(-c4ccc5ncccc5c4)n3)CC2=O)cc1 (centres undefined)	31.6µM
COCCNC(=O)c1ccc2c(c1)N(C)C(CC(=O)N(C)CC(C)C)CO2 (centres undefined)	32µM
CCC1CCCCN1C(=O)/C=C/c1ccc(Br)cc1 (centres undefined)	i
CCCn1cc(C(=O)NCC2COc3cc(OC)ccc3C2)c(C)n1 (centres undefined)	i
CCC(CC)C(CNC(=O)c1cccc(Cl)c1Cl)N1CCOCC1 (centres undefined)	i
SMILES	KDM5B inh
O=C(Nc1cccnc1)c1nc2c(o1)CCN(Cc1ccc3[nH]ccc3c1)CC2	i
CCOc1ccccc1NC(=O)Nc1ccc(CN2CCOCC2)cc1	i
CCOc1ccccc1C(=O)NCc1nnc2ccc(-c3ccc(C)c(C)c3)nn12	32µM
CCC(=O)Nc1ccc2nc(SCc3ccc(F)cc3)sc2c1	i
Cc1cc(C)c(CNC(=O)c2cc(-c3ccccc3F)cc3c2OCCN3C(C)C)c(=O)[nH]1	32µM
N#CC(C(=O)NCc1ccccc1)c1nc2ccccc2nc1N1CCN(CCc2ccccc2)CC1 (centres undefined)	i
CS(=O)(=O)N[C@H]1C[C@H]2C(=O)Nc3ccc(-c4cccs4)cc3C(=O)N2C1	39.8µM
Cc1cc(C)c(C(=O)Oc2c(C)cccc2C)c(C)c1	i
CN(C)CCNC(=O)c1nc(-c2ccc(N3CCN(C)CC3)cc2)cc2c1ccn2C	i
Nc1nc(N2CCN(Cc3ccc(Cl)cc3)CC2)c2[nH]cnc2n1	i
Cc1nnc(-c2cc(-c3ccc(CO)cc3)ccn2)n1CCc1ccccc1	i
COc1cccc(-c2nc(C(=O)N3CCC(C)CC3)nn2-c2ccccc2)c1	i
O=C(Nc1cccnc1)[C@@H]1C[C@@H](c2ccc(F)cc2)N(CCOc2ccccc2)C1	i
O=C(CSc1nc(-c2ccccc2)cs1)Nc1ccc(OC(F)F)cc1	i
Cc1c(-c2ccc(Cl)cc2)[n+](=O)c(-c2ccc(Cl)cc2)c(C)n1[O-]	i
CN(C)CCN(C)C(=O)c1ccc(-c2ncc3cnc(-c4cccc(F)c4)cn23)cc1	40µM
O=C(c1ccc(F)cc1)N1C[C@@H](CO)[C@H](c2nc(C3CC3)no2)C1	i
Cc1cc(C)c(CNC(=O)c2cc(-c3ccccc3O)cc3c2OCCN3C(C)C)c(=O)[nH]1	25µM
COc1cccc(C(=O)NCC2CCCN(Cc3cccnc3)C2)c1OC (centres undefined)	i
CC(CCc1ccccc1)NC(=O)CSc1nc2cc(Cl)ccc2s1 (centres undefined)	i
COCCCNC(=O)C1CC(=O)N(c2n[nH]c3cccc(F)c23)C1 (centres undefined)	i
COc1ccc(-c2nc(CS(=O)CC(=O)NCc3ccccc3)c(C)o2)cc1 (centres undefined)	i
CC(=O)CC(C)=Nc1ccccc1	i
N#C/C(=C/c1ccccc1)C(=O)OCC(=O)N1CCC(Cc2ccccc2)CC1	i
COC(=O)CCNC(=O)C(c1ccccc1)c1ccccc1	i
SMILES	KDM5B inh
c1ccc(Nc2nc(NCc3ccc4c(c3)OCO4)nc3nccnc23)cc1	i
CNC(=O)[C@@H](c1ccccc1F)N1CCC[C@H]1C(=O)N1CCOCC1	i
CCc1noc(-c2ccn3c(CNC(=O)c4cc(F)ccc4F)nnc3c2)n1	i
C[C@@H](NC(=O)Nc1ccc(Cl)cc1)c1onc(-c2ccccc2)c1C(=O)O	i
COc1ccc2c(c1)OCC(C(=O)NCc1csc(N3CCCC3)n1)C2 (centres undefined)	14µM
COCCOc1cc(-c2noc([C@@H]3CCCN3C3CCN(C(C)=O)CC3)n2)ccn1	i
CC(=O)N1CCC2(CC1)CC(=O)c1ccc(OCC(=O)NC3CCS(=O)(=O)C3)cc1O2 (centres undefined)	i
Cc1ccc(CN2CCC(CNc3nccc(-c4ccccn4)n3)CC2)o1	28µM
CC(=O)Oc1ccc2c(=O)c(-c3nc4ccccc4s3)c(C)oc2c1	i
COC(=O)c1ccc(COC(=O)CCS(=O)(=O)c2ccc(F)cc2)cc1	i
Cc1ccc(CN2CCC(CNc3cc(C4CC(O)C4)ncn3)CC2)o1 (centres undefined)	i
O=C(NCCc1csc(-c2ccncc2)n1)C1CNCCO1 (centres undefined)	28µM
Cc1cc2oc(C(=O)NCC(c3ccco3)N3CCCCC3)cc(=O)c2cc1C (centres undefined)	i
Cc1cccc(-n2nc(C)c(CCC(=O)N3CCSCC3)c2Oc2ccc(F)cc2F)c1	i
CCC(NC1CCN(C(=O)c2ccccc2)CC1)c1ccnn1C (centres undefined)	i
CCN(CC)C(=O)C[C@@H]1c2nc(NC(=O)c3cccc(F)c3)sc2C[C@@H]2[C@](C)(CO)[C@H](O)CC[C@]21C	i
COc1ccc(CCC(=O)Nc2nc(C)c(C(C)=O)s2)cc1OC	i
Cn1cc(-c2cc(C(F)F)c3c(C4CC4)nn(CC(=O)O)c3n2)cn1	i
Fc1ccccc1-c1noc(-c2nc(-c3ccccc3F)no2)n1	i
O=[N+]([O-])c1cccc(/C=N/Nc2ccc(Cl)nn2)c1	i
O=C(c1cc2ccccc2oc1=O)N1CCSC1c1ccc(Cl)cc1 (centres undefined)	i
C=CCn1c(N)c(C(=O)OC)sc1=S	i
CCCc1nc(CN(CC)C(=O)c2ccc(NC(=O)C3CCC3)cc2)no1	i
O=C(NCC1Cn2cccc2CN1Cc1ccccc1)c1ccsc1 (centres undefined)	25µM
CCOC(=O)c1cc2cc(Br)ccc2[nH]1	i
SMILES	KDM5B inh
C=CCN(C)C(=O)[C@@H]1Cc2cn(Cc3nccn3C)c3cccc(c23)[C@H](CC(C)C)N1	i
Cc1cc(C(=O)N/N=C/c2ccncc2)cs1	i
CCOC(=O)c1c(NC(=O)Cn2nnc(-c3ccccc3)n2)sc(C)c1CC	i
Cc1ccccc1CC(=O)N1CCC[C@H]1c1nc(-c2ccccc2)no1	i
O=C(NCCc1ccccn1)c1ccc(C2CCCCC2)cc1	i
O=C(Cn1nc2c(cc1=O)CCCC2)Nc1ccc(Br)cc1F	i
O=C1COc2ccc(Nc3ccccc3)nc2CN1CCOc1ccccc1	40µM
CN1[C@@H](CCC(=O)N2CCN(c3ccccc3)CC2)CNC(=O)[C@@H]2[C@H]1CCN2Cc1csnn1	i
